This is a sample that favours compounds with a hit; in the whole collection about 9.4% have one here.
FLuc counter – firefly luciferase modulation, counter-screen for miR-21 project; P08659; purified FLuc, Km substrates, luminescence inhibition; Potency, µM (series often up to 57.5 µM), inactives show at the highest dose activity change, negative = inhibition, usual class: inhibitors; 6.9% of 360,000 active; AID 588342;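 also: plate controls were vehicle for no effect and reference inhibitor for full effect; nearly all actives have a fitted effect of over 55% in size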
Target sequence (P08659 whole entry, looked up): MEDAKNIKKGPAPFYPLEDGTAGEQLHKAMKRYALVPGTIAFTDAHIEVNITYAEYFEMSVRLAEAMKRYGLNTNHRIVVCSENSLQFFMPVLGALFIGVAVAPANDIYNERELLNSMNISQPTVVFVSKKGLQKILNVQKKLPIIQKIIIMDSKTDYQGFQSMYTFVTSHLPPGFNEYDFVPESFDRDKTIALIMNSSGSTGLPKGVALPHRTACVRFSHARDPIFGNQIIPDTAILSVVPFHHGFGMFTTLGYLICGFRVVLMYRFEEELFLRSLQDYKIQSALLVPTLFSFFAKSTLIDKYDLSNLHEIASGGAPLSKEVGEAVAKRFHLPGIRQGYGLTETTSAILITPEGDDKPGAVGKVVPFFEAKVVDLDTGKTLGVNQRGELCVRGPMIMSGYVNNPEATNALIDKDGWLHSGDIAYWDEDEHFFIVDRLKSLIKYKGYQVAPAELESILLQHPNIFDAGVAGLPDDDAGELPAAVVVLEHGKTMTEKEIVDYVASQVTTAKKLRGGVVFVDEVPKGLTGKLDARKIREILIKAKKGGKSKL
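Purified P. pyralis luciferase (10nM final) with 10uM D-luciferin and 10uM ATP (Km levels) in 50mM Tris acetate pH 7.5, 10mM Mg acetate, 0.01% Tween-20, 0.05% BSA; qHTS 6-point titration, ~60 µM downward; luminescence read.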
NPC1 prom act – NPC1 promoter activation. Huh7 NPC1 promoter luciferase reporter, 24 h. Potency, µM (series often up to 9.22 µM), for the others: top-dose activation, usual class: activators. 2.4% of 320,000 active. AID 485313; also: % of control where 0% means no effect; nearly all actives have a fitted effect of over 60% in size
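Readout is luciferase luminescence, reflecting NPC1 promoter activation in stably transfected Huh7 cells after 24 h compound exposure at 37 °C in reduced-serum medium with 10% FBS.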
ELG1 repair inh – blocks ELG1-dependent DNA repair in HEK293T cells. 2.3% of 330,000 active. Potency, µM (titrated, usually from 46.1 µM), inactives show top-dose activity change, negative = inhibition, hits mostly inhibitors. HEK293T ELG1-luciferase reporter, luminescence, 16 h; DNA damage induced by 5-fluorouridine; also: % is scaled to controls: 0 for no effect and ±100 for the full control effect; nearly all actives have a fitted effect of over 55% in size
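Luminescence from the luciferase reporter, measured 30 min after ONE-Glo reagent at room temperature, was the read-out. Beforehand, 2,000 cells per well were exposed for 16 hr at 37 °C to 5-fluorouridine together with compound or vehicle.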
ELG1 genotox – inducers of genotoxicity in HEK293T ELG1-luciferase cells; HEK293T ELG1-luciferase reporter, luminescence, 16 h; 1.3% of 330,000 active; Potency, µM (top dose mostly 46 µM), for inactives: at the highest dose activity change, positive = activation, usual class: activators; also: % of control where 0% means no effect; nearly all actives have a fitted effect of over 60% in size
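Reporter readout depends on ELG1 protein level, which increases with genetic stress. After 16 hr compound exposure at 37 °C, luciferase activity was quantified using ONE-Glo.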
Rab9 prom act – Rab9 promoter activation; Huh7 Rab9 promoter-luciferase reporter, luminescence, 24 h; Potency, µM (titrated, usually from 9.22 µM), without a hit: at the top dose activation, negative = inhibition, hits mostly activators; 2.8% of 320,000 active; also: % of control where 0% means no effect; nearly all actives have a fitted effect of over 60% in size
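Quantitative HTS format; Huh7 Rab9-luciferase reporter cells (1500/well) receive compound 2 h post-plating, incubate 24 h at 37 °C, then get luciferase reagent for 10 min before luminescence reading.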
SMN2 splice enh – enhancers of SMN2 splice variant expression. HEK293 SMN2-luciferase splicing reporter, luminescence, 30-36 h. Potency, µM (highest dose often 46.1 µM), without a hit: top-dose activity change, positive = activation, most hits filed as activators. 2.8% of 210,000 active. AID 1458; also: % of control where 0% means no effect; nearly all actives have a fitted effect of over 55% in size
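qHTS luciferase splicing reporter: luminescence rises when SMN2 exon 7 is included in transfected HEK293 cells. Compound exposure lasted 30-36 h at 37C, with 4.5 mM final sodium butyrate as control, followed by a ONE-Glo read.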
Starred values were filed as active, the others as inactive; [ ] = remark or other dose. Calls follow the shape of the dose curve; as a rule, active = well fitted curve in the direction sought with a large enough effect; inconclusive = small, poorly fitted or top-dose-only effect, or another doubt; inactive = no such curve, though single readings can be large; an effect the other way counts as inactive or inconclusive. Potency is read from the fitted curve at half-maximal effect.

What do the screens show for `CCc1ccccc1NC(=O)CN1C(=O)C2CCCN2c2ccc(S(=O)(=O)N(CC)CC)cc21` (stereo not drawn)?
FLuc counter: 6%

What do the screens show for `Cc1ccc(NC(=O)c2cc(F)c(F)cc2Cl)nc1`?
FLuc counter: 8.5µM*; NPC1 prom act: 1.8µM*; ELG1 repair inh: inconclusive; ELG1 genotox: inconclusive; Rab9 prom act: 0.89µM*

What do the screens show for `CCCc1nnc(NC(=O)c2c(O)c3c([nH]c2=O)CCCC3)s1`?
FLuc counter: 2%; NPC1 prom act: 28%; ELG1 repair inh: -5%; ELG1 genotox: 3%; Rab9 prom act: inconclusive; SMN2 splice enh: 11%

What do the screens show for `CN(C)c1ccc(/C=C/c2nc3ccccc3c(=O)[nH]2)cc1`?
FLuc counter: 0.21µM*; NPC1 prom act: 0.11µM*; ELG1 repair inh: inconclusive; ELG1 genotox: 0.58µM*; Rab9 prom act: 0.089µM*

What do the screens show for `COC(=O)c1ccc(COc2ccccc2/C=C(\C#N)C(=O)NC(C)C)cc1`?
FLuc counter: 1%; NPC1 prom act: -1%; ELG1 repair inh: inconclusive; ELG1 genotox: 15%; Rab9 prom act: -1%; SMN2 splice enh: -5%

How did NC(=O)c1ccc(N2CCCCCC2)c([N+](=O)[O-])c1 do in these assays?
FLuc counter: -17%; NPC1 prom act: -3%; ELG1 repair inh: 7%; ELG1 genotox: 4%; Rab9 prom act: -8%; SMN2 splice enh: -31%

How did Cc1ccccc1NC(=O)c1ccc2[nH]c(C)c(C)c2c1 do in these assays?
FLuc counter: 21µM*

How did Fc1ccccc1OCCSc1nnnn1-c1ccccc1 do in these assays?
FLuc counter: 3µM*; NPC1 prom act: 2.5µM*; ELG1 repair inh: inconclusive; ELG1 genotox: 10µM*; Rab9 prom act: inconclusive; SMN2 splice enh: 3.2µM*

How did CCOC(=O)CSc1nc(N)c(C#N)cc1C#N do in these assays?
FLuc counter: -9%; NPC1 prom act: 18%; ELG1 repair inh: inconclusive; ELG1 genotox: 12%; Rab9 prom act: 8%; SMN2 splice enh: inconclusive

What do the screens show for `Oc1c(Br)cc(Br)cc1/C=N/Nc1ccc(Cl)nn1`?
FLuc counter: -2%; NPC1 prom act: -30%; ELG1 repair inh: inconclusive; ELG1 genotox: 9%; Rab9 prom act: -37%[1.84 µM]

What do the screens show for `Cc1nc(-c2ccc(Cl)cc2)sc1CCNC(=O)c1ccc(C(F)(F)F)cc1`?
FLuc counter: 2%

Results for O=C(NC(=O)c1ccccc1)Nc1ccc(-c2cnco2)cc1 ?
FLuc counter: inconclusive; NPC1 prom act: inconclusive; ELG1 repair inh: inconclusive; ELG1 genotox: 14%; Rab9 prom act: inconclusive

Results for COc1ccc(-n2nc(C(=O)NCC(=O)NC(C)C)c3ccccc3c2=O)cc1 ?
FLuc counter: 1%; NPC1 prom act: 2%; ELG1 repair inh: -1%; ELG1 genotox: -4%; Rab9 prom act: 1%

What do the screens show for `O=C(Nc1nc2ccc(S(=O)(=O)N3CCOCC3)cc2s1)c1cccs1`?
FLuc counter: 19µM*; NPC1 prom act: 27%; ELG1 repair inh: 48%; ELG1 genotox: 3%; Rab9 prom act: 28%

How did COc1cccc(N2CCN(C(=O)C3CCN(S(=O)(=O)c4c(C)noc4/C=C/c4ccccc4F)CC3)CC2)c1 do in these assays?
FLuc counter: -7%

Results for CCOc1ccc2nc(NC(=O)c3ccco3)sc2c1 ?
FLuc counter: 0.67µM*; NPC1 prom act: 0.32µM*; ELG1 repair inh: inconclusive; ELG1 genotox: 1.3µM*; Rab9 prom act: 0.32µM*

Results for COc1cccc(NC(=O)Cn2c(=O)n(CC(=O)NCc3ccc(C)cc3)c(=O)c3sccc32)c1 ?
FLuc counter: -5%; SMN2 splice enh: -11%

How did O=C(NCCc1ccccc1)c1c(F)cccc1F do in these assays?
FLuc counter: 17µM*; NPC1 prom act: 1.6µM*; ELG1 repair inh: inconclusive; ELG1 genotox: inconclusive; Rab9 prom act: 1.4µM*

How did O=C(COC(=O)c1ccco1)c1ccc(Cl)cc1 do in these assays?
FLuc counter: 1.7µM*; NPC1 prom act: -1%; ELG1 repair inh: 17%; ELG1 genotox: 18%; Rab9 prom act: -6%

What do the screens show for `COc1cc(C2C(C(=O)Nc3ccc(C)cc3C)=C(C)Nc3nc4ccccc4n32)cc(OC)c1OC` (stereo not drawn)?
FLuc counter: 0%; SMN2 splice enh: 9%

How did O=C(Nc1ccc(OCc2cc(=O)n3c4c(sc3n2)CCCC4)cc1)c1cccc(F)c1 do in these assays?
FLuc counter: -1%; SMN2 splice enh: -7%

Results for c1ccc(-c2nnc(-c3ccccc3)o2)cc1 ?
FLuc counter: 5.4µM*; NPC1 prom act: 1.6µM*; ELG1 repair inh: inconclusive; ELG1 genotox: inconclusive; Rab9 prom act: 1.4µM*; SMN2 splice enh: 13µM*

Results for COc1ccccc1NC(=O)c1sc2nc3c(c(C(F)(F)F)c2c1N)CN(C(C)=O)CC3 ?
FLuc counter: 0%; SMN2 splice enh: -2%

What do the screens show for `Cc1ccc2c(c1)[nH]c1c(N3CCN(Cc4ccccc4)CC3)ncnc12`?
FLuc counter: inconclusive; NPC1 prom act: -15%; ELG1 repair inh: 18µM*; ELG1 genotox: -7%; Rab9 prom act: -20%; SMN2 splice enh: -37%

Results for CC(C)c1ccc(NC(=O)NN2CCOCC2)cc1 ?
FLuc counter: 27µM*; NPC1 prom act: 3.2µM*; ELG1 repair inh: inconclusive; ELG1 genotox: 16µM*; Rab9 prom act: 3.5µM*; SMN2 splice enh: 13µM*

How did CCCCC(=O)NC(c1ccccc1OC)c1ccc2cccnc2c1O (stereo not drawn) do in these assays?
FLuc counter: -1%; NPC1 prom act: -43%; ELG1 repair inh: inconclusive; ELG1 genotox: 1%; Rab9 prom act: -50%

What do the screens show for `COC(=O)c1cc2c(ccn2-c2ccc(F)cc2)n1CC(=O)N1CCN(C(=O)c2ccco2)CC1`?
FLuc counter: 2%; NPC1 prom act: -2%; ELG1 repair inh: 16µM*; ELG1 genotox: 0%; Rab9 prom act: 0%; SMN2 splice enh: 14%

How did COc1ccc(C(=O)Nc2nc(-c3nnn(-c4ccc(F)cc4F)c3C)ns2)cc1 do in these assays?
FLuc counter: -5%

Results for Brc1ccc(-c2nc(-c3ccccn3)no2)o1 ?
FLuc counter: 1.5µM*; NPC1 prom act: 0.56µM*; ELG1 repair inh: inconclusive; ELG1 genotox: inconclusive; Rab9 prom act: inconclusive; SMN2 splice enh: 2.5µM*

Source: PubChem BioAssay
